Test results from PubChem BioAssay (NCI).
About 83,000 compounds went through this panel and 20% of them were active in at least one assay; those are over-represented in the sample as a whole.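 Percent growth is the endpoint: 0 to 100 indicates growth inhibition (40 means 60% inhibition), 0 means no net growth, and negative values indicate cell death.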 Active and inactive are the calls of the source. Rule for the calls: active = growth percent below 10; inactive = the rest.

What was measured:
Assay in all cases: NCI-60 one-dose screen, 48 h (100 = growth as untreated, 0 = no growth, -100 = all killed)
Details in all cases: 10 µM
[1] = system: NCI-H23 lung
[2] = system: NCI-H226 lung
[3] = system: NCI-H322M lung
[4] = system: HOP-62 NSCLC
[5] = system: NCI-H460 lung
[6] = system: HOP-92 NSCLC
[7] = system: NCI-H522 lung
[8] = system: A549/ATCC NSCLC
[9] = system: 786-0 renal
[10] = system: COLO 205 colon

| SMILES | growth [1] | growth [2] | growth [3] | growth [4] | growth [5] | growth [6] | growth [7] | growth [8] | growth [9] | growth [10] |
| --- | --- | --- | --- | --- | --- | --- | --- | --- | --- | --- |
| O=c1c2ccccc2nc(COc2ccccc2)n1/N=C/c1ccc(N2CCOCC2)cc1 | 59.2% (inactive) | 37.9% (inactive) | 66.6% (inactive) | 18.4% (inactive) | 66.2% (inactive) | -1.3% (active) | 33.6% (inactive) | 73.7% (inactive) | 45.5% (inactive) | 80.8% (inactive) |
| COc1cccc(/C=C2\N=C(C)N(CCc3ccc(S(N)(=O)=O)cc3)C2=O)c1 | 102% (inactive) | 104% (inactive) | 96.5% (inactive) | 93.5% (inactive) | 105% (inactive) | 92.8% (inactive) | 94.5% (inactive) | 101% (inactive) | 90.4% (inactive) | 131% (inactive) |
| CC(=O)c1cc(C(=O)c2ccc3c(c2)NC(=O)CO3)n2ccc3ccccc3c12 | 58.3% (inactive) | 62.3% (inactive) | 87.8% (inactive) | 74.1% (inactive) | 63.8% (inactive) | 97.7% (inactive) | 71.6% (inactive) | 29.8% (inactive) | 51.7% (inactive) | 91.9% (inactive) |
| C[C@H]1[C@H](C)CC[C@]2(COC(=O)CCC(=O)NCC#CCN3CCNCC3)CC[C@]3(C)C(=CC[C@@H]4[C@@]5(C)CCCNC(C)(C)[C@@H]5CC[C@]43C)[C@H]12 | 44.1% (inactive) | 75.6% (inactive) | 77.2% (inactive) | 60.8% (inactive) | 9.64% (active) | 14.4% (inactive) | 59% (inactive) | 51.6% (inactive) | 55.1% (inactive) | -76.9% (active) |
| CN1C(=O)/C(=C/c2ccc3ncsc3c2)NC1=NC12CC3CC(CC(O)(C3)C1)C2 | -21.1% (active) | -1.04% (active) | 9.71% (active) | 16.7% (inactive) | 9.92% (active) | 22.1% (inactive) | -46.8% (active) | 16.7% (inactive) | 11.1% (inactive) | -37.9% (active) |
| COc1ccc(/C=C/C(=O)c2ccc(N3CCN(C)CC3)cc2)c(C(F)(F)F)c1 | 28.2% (inactive) | 46.4% (inactive) | 76.5% (inactive) | 79.6% (inactive) | 11.2% (inactive) | 46.8% (inactive) | 52.8% (inactive) | 48.4% (inactive) | 41.6% (inactive) | -64.6% (active) |
| C=C[C@H]1[C@H](O[C@@H]2OC(CO)[C@@H](O)[C@H](O)C2OC(=O)c2c(O)cc(O)cc2-c2cccc(O)c2)OC=C2C(=O)OCC[C@H]21 (stereo not given in full) | 96.5% (inactive) | 98.8% (inactive) | 93.8% (inactive) | 93.6% (inactive) | 107% (inactive) | 132% (inactive) | 106% (inactive) | 95.3% (inactive) | 105% (inactive) | 107% (inactive) |
| O=C(CSc1nnc(-c2ccc3nc(-c4ccccc4)[nH]c3c2)o1)Nc1ccc(Br)cc1 | 54.2% (inactive) | 80.2% (inactive) | 86.3% (inactive) | 92.2% (inactive) | 6.71% (active) | 135% (inactive) | 61.2% (inactive) | 66.2% (inactive) | 66.7% (inactive) | 81.1% (inactive) |
| C=CCn1c(SCC(=O)Nc2ccc(C(=O)/C=C/c3ccccc3)cc2)nnc1-c1c[nH]c2ccccc12 | 68.3% (inactive) | 35.4% (inactive) | 79.5% (inactive) | 74.1% (inactive) | 78.6% (inactive) | 70.4% (inactive) | 60.6% (inactive) | 63.5% (inactive) | 79.1% (inactive) | 59.7% (inactive) |
| N#Cc1c(NC(=O)c2ccc(C(F)(F)F)cc2C(F)(F)F)sc2c1CCC(=O)C2 | -50% (active) | -7.56% (active) | 12.4% (inactive) | 7.49% (active) | 12% (inactive) | -61.5% (active) | -72.5% (active) | 9.8% (active) | 4.38% (active) | -73.3% (active) |
| CC(=O)NNc1ccc2nnc(-c3ccc(Br)cc3)n2n1 | 91.5% (inactive) | 87.8% (inactive) | 107% (inactive) | 82.5% (inactive) | 106% (inactive) | 103% (inactive) | 85.3% (inactive) | 95.9% (inactive) | 86.3% (inactive) | 109% (inactive) |
| CSc1nc(-c2cccc(C)c2)c2cc(-c3ccccc3)n(C)c2n1 | 15.8% (inactive) | 40.7% (inactive) | 56.2% (inactive) | 37.4% (inactive) | 10.8% (inactive) | -8.91% (active) | -11.8% (active) | 26.8% (inactive) | 20% (inactive) | 18.7% (inactive) |
| COc1ccc(-c2cc(C(=O)N=Nc3c(O)[nH]c4ccc(F)cc34)c3ccccc3n2)cc1 | 44.4% (inactive) | 68.3% (inactive) | 76.4% (inactive) | 110% (inactive) | 44.2% (inactive) | 87.1% (inactive) | 70.8% (inactive) | 88.3% (inactive) | 63.5% (inactive) | 103% (inactive) |
| CN1CCN(c2ccc(Nc3nc(N4CCN(S(=O)(=O)c5ccc(F)cc5)CC4)c4sccc4n3)cc2)CC1 | -64.4% (active) | -74.7% (active) | -88% (active) | -49.6% (active) | -73% (active) | -66.3% (active) | -86.4% (active) | -48.9% (active) | -72.6% (active) | -79.9% (active) |
| O=C1Nc2ccc(Cl)cc2/C1=C/c1ccc(OCc2ccccn2)cc1 | 62.2% (inactive) | 1.26% (active) | 64.2% (inactive) | 45.6% (inactive) | 16% (inactive) | 72.1% (inactive) | 66% (inactive) | 64.4% (inactive) | 25.7% (inactive) | 89.1% (inactive) |
